Compound activity from PubChem.
CHO-K1 Ca ag = counter-screen for M1 agonists: effect in parental CHO-K1 cells. activation, % at 3 µM. hit rate 0.48% among 360,000. Fluo-8 calcium fluorescence; scaled to maximal ATP response, vehicle zero; in the data active = activation above about 15%;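 note: untransfected CHO-K1 host cells lacking M1 receptor as counterscreen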
CHRM1 antagonist = human M1 muscarinic receptor antagonists, primary screen, CHO-K1 cells, Fluo-8 calcium fluorescence, 1536-well; AID 588852, 2011; Muscarinic acetylcholine receptor M1 (Homo sapiens), P11229; CHO-K1 hM1, ACh EC80 antagonist; inhibition, % at 3 µM; hit rate 1.3% among 360,000;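 active = percent inhibition above its own plate's cutoff, namely the mean of that plate's compound wells plus 3 SD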;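 note: peak over basal fluorescence ratio during 140 s after agonist addition; 0% = ACh EC80 plus DMSO and 100% = DMSO alone without agonist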
Target sequence (P11229 whole entry, looked up): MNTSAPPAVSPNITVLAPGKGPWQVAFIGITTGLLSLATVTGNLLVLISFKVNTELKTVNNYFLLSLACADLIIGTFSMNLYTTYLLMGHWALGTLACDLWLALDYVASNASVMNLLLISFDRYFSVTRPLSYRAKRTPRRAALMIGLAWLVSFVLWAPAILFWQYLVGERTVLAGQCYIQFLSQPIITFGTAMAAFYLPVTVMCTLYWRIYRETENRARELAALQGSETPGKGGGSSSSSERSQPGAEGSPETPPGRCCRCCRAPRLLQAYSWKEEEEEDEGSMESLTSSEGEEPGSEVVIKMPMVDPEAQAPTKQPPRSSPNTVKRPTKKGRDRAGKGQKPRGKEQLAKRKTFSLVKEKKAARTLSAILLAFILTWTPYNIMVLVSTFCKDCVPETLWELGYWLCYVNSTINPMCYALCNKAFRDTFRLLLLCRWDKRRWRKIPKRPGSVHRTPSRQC
CHRM1 PAM = human M1 muscarinic receptor positive allosteric modulators, primary screen, CHO-K1 cells, Fluo-8 calcium fluorescence, 1536-well; activation, % at 3 µM; CHO-K1 hM1, ACh EC20; 0% = ACh EC20, 100% = maximal ACh; Muscarinic acetylcholine receptor M1 (Homo sapiens), P11229; AID 588819, 2011; hit rate 0.088% among 360,000; in the data active = activation above about 19%, passing the limit was not always enough
CHO-K1 Ca PAM = nonselective calcium activators in parental CHO-K1 cells, primary screen, counter-screen for M1 PAM project, cell-based, Fluo-8 calcium fluorescence, full deck, 1536-well. ATP EC20; 0% at ATP EC20, 100% at ATP max. activation, % at 3 µM. hit rate 0.02% among 360,000;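 active = activation above the run cutoff, the mean activation of all test compounds plus 3 SD, cut at about 40% in these data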;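 note: peak over basal fluorescence ratio in a 140 s read after ATP addition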
CHO-K1 Ca antag = M1 antagonist counterscreen hit in parental CHO-K1 cells; ATP-induced calcium, Fluo-8 fluorescence; inhibition, % at 3 µM; hit rate 0.6% among 360,000; AID 602250;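 active = inhibition above a per-plate cutoff, the plate's mean sample inhibition plus 3 SD, cut at about 24% in these data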;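 note: 0% = DMSO plus EC80 ATP and 100% = DMSO alone without ATP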
M1 ag = human M1 muscarinic receptor agonists, primary screen, Fluo-8 calcium fluorescence, CHO-K1 cells, HTS | Muscarinic acetylcholine receptor M1 (Homo sapiens), P11229 | CHO-K1 hM1, agonist mode; 0% DMSO, 100% acetylcholine EC100 | activation, % at 3 µM | hit rate 0.33% among 360,000;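 active = activation above the run's mean compound activation plus 3 SD, cut at about 16% in these data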;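 note: peak over basal fluorescence ratio within a 140 s kinetic read after compound addition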
Numbers without * were called inactive. In the library only some 2.3% were active in any assay of this set; here they are far more common.

What do the screens show for `COc1cc2c3c(c1OC)C(=O)CC3CCCC2` (stereo not given)?
CHO-K1 Ca ag: 0.3; CHRM1 antagonist: 2.6; CHRM1 PAM: -1.7; CHO-K1 Ca PAM: 8.2; CHO-K1 Ca antag: -6.7; M1 ag: -11.3

Results for Cc1nc2cc(Cl)c(Cl)cc2n1CCCO ?
CHO-K1 Ca ag: 1.4; CHRM1 antagonist: -4.9; CHRM1 PAM: 5.2; CHO-K1 Ca PAM: 17.2; CHO-K1 Ca antag: -5.3; M1 ag: -7.3

What do the screens show for `CS(=O)(=O)Nc1ccc(-c2cccc3nccn23)cc1`?
CHO-K1 Ca ag: 0.0; CHRM1 antagonist: 24.1*; CHRM1 PAM: -12.1; CHO-K1 Ca PAM: -0.1; CHO-K1 Ca antag: 6.4; M1 ag: -2.5

Results for O=C(c1cccc(C(F)(F)F)c1)C1CCCN(Cc2ccc(OCCO)cc2)C1 (stereo not given) ?
CHO-K1 Ca ag: 22.8*; CHRM1 antagonist: 65.7*; CHRM1 PAM: -31.8; CHO-K1 Ca PAM: 0.3; CHO-K1 Ca antag: 6.7; M1 ag: -14.1

What do the screens show for `O=c1c2ccccc2nnn1Cc1nnc(-c2ccccc2Br)o1`?
CHO-K1 Ca ag: 11.2; CHRM1 antagonist: -5.4; CHRM1 PAM: 8.5; CHO-K1 Ca PAM: 18.5; CHO-K1 Ca antag: -28.6; M1 ag: 16.2*

Results for NC(=O)C1CCN(S(=O)(=O)c2cc3c4c(c2)CCN4C(=O)CC3)CC1 ?
CHO-K1 Ca ag: 1.1; CHRM1 antagonist: -11.3; CHRM1 PAM: 5.8; CHO-K1 Ca PAM: 11.8; CHO-K1 Ca antag: -16.2; M1 ag: -2.7

How did N=c1sccn1CC(=O)Nc1cccc(S(N)(=O)=O)c1 do in these assays?
CHO-K1 Ca ag: 0.3; CHRM1 antagonist: 35.5*; CHRM1 PAM: 19.4; CHO-K1 Ca PAM: -1.5; CHO-K1 Ca antag: 2.4; M1 ag: -2.5

What do the screens show for `Cc1ccccc1OCC(=O)NCCCNC(=O)c1ccncc1`?
CHO-K1 Ca ag: 0.3; CHRM1 antagonist: -22.2; CHRM1 PAM: 28.4*; CHO-K1 Ca PAM: 6.3; CHO-K1 Ca antag: -0.7; M1 ag: 3.0

What do the screens show for `COc1ccc2cc(CCNC(=O)c3ccc(S(=O)(=O)N4CCOCC4)cc3)c(=O)[nH]c2c1`?
CHO-K1 Ca ag: 1.1; CHRM1 antagonist: -8.6; CHRM1 PAM: 12.6; CHO-K1 Ca PAM: 8.5; CHO-K1 Ca antag: -14.3; M1 ag: -4.9

What do the screens show for `O=C(COc1ccccc1)NCC(=O)N/N=C/c1cc(Br)ccc1OCc1ccccc1`?
CHO-K1 Ca ag: 0.7; CHRM1 antagonist: -18.6; CHRM1 PAM: 16.7; CHO-K1 Ca PAM: 24.3; CHO-K1 Ca antag: -8.8; M1 ag: -3.1

Results for CCCCN(C)C(=O)C1CCN(Cc2ccc(OCc3ccccc3)cc2)CC1 ?
CHO-K1 Ca ag: 0.6; CHRM1 antagonist: 41.0*; CHRM1 PAM: -20.6; CHO-K1 Ca PAM: -4.0; CHO-K1 Ca antag: 3.3; M1 ag: -6.2

How did CC1CCC(CN2CCN=C2Nc2ccccc2)CC1 (stereo not given) do in these assays?
CHO-K1 Ca ag: 0.3; CHRM1 antagonist: 34.1*; CHRM1 PAM: -17.4; CHO-K1 Ca PAM: -13.1; CHO-K1 Ca antag: 3.2; M1 ag: -10.6

Results for CC(C)=CCCC(C)NC(=O)NC1CCCCC1 (stereo not given) ?
CHO-K1 Ca ag: -0.4; CHRM1 PAM: 1.6; CHO-K1 Ca PAM: -8.6; CHO-K1 Ca antag: 24.6*; M1 ag: -3.4

How did CCOc1cccc(-c2c(C(=O)N/N=C/c3cccs3)nnn2-c2nonc2N)c1 do in these assays?
CHO-K1 Ca ag: 25.5*; CHRM1 antagonist: -4.5; CHRM1 PAM: 21.1; CHO-K1 Ca PAM: 31.3; CHO-K1 Ca antag: -14.3; M1 ag: 19.9*

What do the screens show for `O=C1NC(=S)N/C1=C\c1ccccc1OCc1ccc(C(=O)O)cc1`?
CHO-K1 Ca ag: -0.1; CHRM1 antagonist: -20.3; CHRM1 PAM: 11.1; CHO-K1 Ca PAM: 9.9; CHO-K1 Ca antag: -11.5; M1 ag: 34.0*

How did COc1ccc(CNC(=O)CN(C(=O)c2snc(C(N)=O)c2N)c2ccc(OC)c(OC)c2)cc1 do in these assays?
CHO-K1 Ca ag: 0.9; CHRM1 antagonist: -11.5; CHRM1 PAM: 5.1; CHO-K1 Ca PAM: -7.3; CHO-K1 Ca antag: -23.5; M1 ag: -1.7

How did COc1cccc(C(=O)C2CCCN(C/C=C/c3ccccc3OC)C2)c1 (stereo not given) do in these assays?
CHO-K1 Ca ag: 1.7; CHRM1 antagonist: 20.7; CHRM1 PAM: -16.8; CHO-K1 Ca PAM: -4.3; CHO-K1 Ca antag: -20.0; M1 ag: -8.1

Results for CCOC(=O)C1CCCN(Cc2nc(N)nc(Nc3ccc(Cl)cc3)n2)C1 (stereo not given) ?
CHO-K1 Ca ag: 0.3; CHRM1 antagonist: -33.2; CHRM1 PAM: 3.0; CHO-K1 Ca PAM: -2.0; CHO-K1 Ca antag: 15.9; M1 ag: 37.0*

Results for CCC(C)c1ccc(C(C)NC(=S)NCc2ccc(F)cc2)cc1 (stereo not given) ?
CHO-K1 Ca ag: 1.5; CHRM1 antagonist: 34.4*; CHRM1 PAM: -17.3; CHO-K1 Ca PAM: -2.2; CHO-K1 Ca antag: -0.2; M1 ag: -5.6

Results for O=c1[nH]c2c(oc3ccccc32)c(=O)n1Cc1ccccc1 ?
CHO-K1 Ca ag: 0.0; CHRM1 antagonist: -10.7; CHRM1 PAM: 4.2; CHO-K1 Ca PAM: -0.4; CHO-K1 Ca antag: 1.3; M1 ag: 1.0

What do the screens show for `CN(C)c1ncc(CN2CCC(CO)(CCCc3ccccc3)CC2)s1`?
CHO-K1 Ca ag: 0.2; CHRM1 antagonist: -11.1; CHRM1 PAM: 3.5; CHO-K1 Ca PAM: -1.8; CHO-K1 Ca antag: -7.6; M1 ag: 20.4*

How did CCCC(=O)N1CCCC(c2cc(C(=O)Nc3ccccc3)no2)C1 (stereo not given) do in these assays?
CHO-K1 Ca ag: -0.2; CHRM1 antagonist: -8.8; CHRM1 PAM: 2.4; CHO-K1 Ca PAM: -15.2; CHO-K1 Ca antag: 23.8*; M1 ag: -8.2

How did C=CCOc1ccccc1CN(CCc1ccccc1)C(=O)c1cccc(S(C)(=O)=O)c1 do in these assays?
CHO-K1 Ca ag: 16.0*; CHRM1 antagonist: 4.0; CHRM1 PAM: -2.8; CHO-K1 Ca PAM: 7.8; CHO-K1 Ca antag: -5.4; M1 ag: -4.7

Results for O=C(NCCN1CCOCC1)N1c2ccccc2Sc2ccccc21 ?
CHO-K1 Ca ag: 2.1; CHRM1 antagonist: 61.5*; CHRM1 PAM: -23.6; CHO-K1 Ca PAM: 9.0; CHO-K1 Ca antag: 6.8; M1 ag: -5.2

How did CC1(C)CC(=O)N(c2ccc(Cl)cc2Cl)C(=O)C1 do in these assays?
CHO-K1 Ca ag: 1.7; CHRM1 antagonist: 2.5; CHRM1 PAM: 3.8; CHO-K1 Ca PAM: -1.2; CHO-K1 Ca antag: -0.5; M1 ag: -5.0

Results for CC1=C(C(=O)N(C)C)CC(CC(=O)NCc2cccc3ccccc23)C(=O)N1Cc1ccccc1 (stereo not given) ?
CHO-K1 Ca ag: 0.3; CHRM1 antagonist: -19.9; CHRM1 PAM: 9.2; CHO-K1 Ca PAM: 8.2; CHO-K1 Ca antag: -12.2; M1 ag: -4.2
